Data taken from PubChem BioAssay AID1220 (Sanford-Burnham Center for Chemical Genomics, 2008).
The whole screen tested about 190,000 compounds, of which about 1,300 (0.68%) were called active. The sample holds actives, similar compounds and a random draw of the others, so the mix is not that of the screen. No stated cut-off is given here; in the data, active means inhibition above about 50%; inactive means the rest.

Target: Mannose-6-phosphate isomerase (Homo sapiens) (UniProt P34949)
Assay: human PMI inhibitors, high substrate, primary screen, biochemical, fluorescence intensity, high mannose 6-phosphate (AID 1220)
Settings: recombinant PMI enzyme, coupled fluorescence intensity; at 20 µM; stronger effect = higher value

Sequence of Mannose-6-phosphate isomerase (Homo sapiens) (P34949 whole entry, looked up): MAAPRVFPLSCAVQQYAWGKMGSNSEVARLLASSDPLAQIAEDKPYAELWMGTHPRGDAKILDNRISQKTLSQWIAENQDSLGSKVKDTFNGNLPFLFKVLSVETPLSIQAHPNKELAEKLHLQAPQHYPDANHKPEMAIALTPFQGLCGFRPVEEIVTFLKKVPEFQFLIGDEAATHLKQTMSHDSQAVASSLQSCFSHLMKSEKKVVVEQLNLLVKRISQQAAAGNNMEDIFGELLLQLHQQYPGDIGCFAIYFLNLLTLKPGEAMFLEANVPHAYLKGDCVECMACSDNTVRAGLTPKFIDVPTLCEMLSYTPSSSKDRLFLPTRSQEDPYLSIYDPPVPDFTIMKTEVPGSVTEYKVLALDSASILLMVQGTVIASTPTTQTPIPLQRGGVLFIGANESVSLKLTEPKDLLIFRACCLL

inhibition, inactive:
Cc1nc2sc(C(c3ccccc3)N3CCOCC3)c(O)n2n1 (stereo unspecified) 3.4%
COc1ccccc1/C=C/C(=O)Oc1cccc2cccnc12 26.5%
COc1ccc(/C=N/NS(=O)(=O)c2ccccc2)cc1OC(=O)c1ccc(C)cc1 6.9%
O=[N+]([O-])c1cccnc1N1CCCCC1 10.7%
CCN(CC)C(=O)COC(=O)c1cc(-c2ccc(OC)cc2)nc2ccccc12 7%
Cc1ccccc1Nc1ncccc1C(=O)N1CCOCC1 -9.3%
COCCNS(=O)(=O)c1cc(OC)ccc1OC 8.6%
COc1cccc(CNCc2cccnc2)c1OCc1ccccc1 -2%
CCc1cc[n+](-c2nc3ccccc3nc2C(=C=[N-])C#N)cc1 14.8%
O=C1C2C3C=CC(C3)C2C(=O)N1c1ccccc1OS(=O)(=O)c1ccccc1 (stereo unspecified) -5%
COCC(=O)N/N=C/c1c(C)[nH]n(-c2ccccc2)c1=O -4.5%
O=[N+]([O-])c1cccnc1N1CCOCC1 7.1%
Cc1[nH]c(=O)c(C#N)cc1-c1ccccc1 10.3%
O/C(=C\c1ccc2ccccc2n1)c1ccc(O)cc1O -10.3%
Cc1cccc(NC(=O)NCC(F)(F)F)n1 -6.3%
CC(=O)N/N=C/c1c(C)[nH]n(-c2ccccc2)c1=O 7.9%
COc1cccc(NC(=O)N2CCCC2C(=O)Nc2ccc3c(c2)OCCO3)c1 (stereo unspecified) 7%
Clc1ccccc1OCc1nnc(-c2ccccc2Br)o1 5.6%
COC(=O)c1ccc2c(c1)N(C)C(=O)CS2 6.4%
CCOc1cc(NC(=S)NCC2CCCO2)c(OCC)cc1NC(=O)CC (stereo unspecified) 6.9%
O=C(O)c1ccc(Cl)c(S(=O)(=O)Nc2ccccc2N2CCOCC2)c1 -3.7%
CC1(C)CC2CC(C)(CN2CC(=O)C(C#N)c2ccccc2)C1 (stereo unspecified) -41%
O=C(O)c1ccc(NS(=O)(=O)c2ccc3c(c2)C(=O)c2ccccc2C3=O)cc1 2.7%
Clc1ccc(/C=N/c2c(-c3ccc(Cl)cc3)nc3n2CCS3)cc1 0.3%
C=CCc1cc(/C=N/NC(=O)CSc2nnc(CCCc3ccc(OC)cc3)o2)cc(OC)c1O -3.4%
Nc1cc(OCC(F)(F)F)cc([N+](=O)[O-])c1 -2.2%
Cc1nn(Cc2ccccc2Cl)c(C)c1NC(=O)CCCn1nc([N+](=O)[O-])c(Cl)c1C 0.3%
CCOc1ccc2[nH]c(=O)c(CN(CCO)C(=O)c3ccccc3F)cc2c1 -1%
CCC(CO)NCc1ccc(OCC(=O)Nc2cccc(C(F)(F)F)c2)c(OC)c1 (stereo unspecified) -1.3%
Cc1ccc(NC(=O)CCNC(=O)c2ccco2)cc1F -1.2%
COc1ccc(S(=O)(=O)N(C)CC(=O)Nc2ccc(C(N)=O)cc2)cc1OC -13.3%
O=C(c1ccc2c3c(cccc13)CC2)C1CCCN(Cc2cccnc2)C1 (stereo unspecified) 11.4%
COc1cc2c(=O)c(-c3ccc(O)cc3)coc2cc1OC1OC(CO)C(O)C(O)C1O (stereo unspecified) 12.9%
CNC(=O)CSc1nnnn1-c1cc(C)ccc1C 5.1%
Cn1c(SCC(=O)N/N=C/C=C/c2ccco2)nc2ccccc21 45.7%
COc1ccccc1NC(=O)CN1CCC(n2c(C)nc3cc(F)ccc32)CC1 -4.8%
Cc1ccc(C(=O)CSc2n[nH]c(C)n2)cc1 -0.9%
C=CCn1c(O)c(CN2CCN(Cc3ccccc3)CC2)c(C)c(C#N)c1=O 15.6%
CC(C)(C)NC(=O)C(c1ccncc1)N(C(=O)Cn1nnc(-c2ccc(F)cc2)n1)c1ccccc1F (stereo unspecified) 1.9%
COC(=O)C1=C(C)NC(=O)NC1c1ccc([N+](=O)[O-])o1 (stereo unspecified) 10.9%
COc1ccc(C(=O)N(CN2CCCC2=O)c2ccccc2OC)cc1OC 18.2%
c1csc(C2Nc3cccc4cccc(c34)N2)c1 11.7%
CCCC1CCC(=NNC(=O)OC(C)(C)C)CC1 (stereo unspecified) 2.1%
CC(C)(Cl)C1Cc2cc3ccc(=O)oc3cc2O1 (stereo unspecified) -9.9%
CCOC(=O)c1ccc(S(=O)(=O)Nc2ccc3cn[nH]c3c2)cc1 24.1%
CC1CCN(S(=O)(=O)c2ccc(NC(=S)NC(=O)c3ccc(Cl)cc3)cc2)CC1 -6.2%
O=C(CSc1ncccn1)Nn1cnnc1 -0.7%
CC(C)c1cc(NC(=O)c2ccccc2)cc(C(C)C)c1O 8.4%
O=C(NC1CC1)c1cc(Cl)ccc1[N+](=O)[O-] 12.7%
Cc1cc2n(n1)SC(Nc1ccccc1)N2 (stereo unspecified) -0.8%
Cc1nc(NCC2CCCO2)c2nnn(Cc3ccccc3)c2n1 (stereo unspecified) -3%
COc1ccc2nc(N=Nc3c(O)ccc4ccccc34)sc2c1 24.5%
CCOC(=O)C1=C(CSc2nc(CC)c(C)cc2C#N)OC(N)=C(C#N)C1c1ccccc1 (stereo unspecified) 11.9%
CC(=O)c1cccc(NC(=O)C(=O)Nc2cccc3ccccc23)c1 -6.5%
CC1CCCN(C(=S)SCC(=O)O)C1 (stereo unspecified) 0.2%
O=C1COc2ccc(C(=O)COC(=O)Cc3ccccc3F)cc2N1 -2.3%
CC(C)(C)c1ccc(C(=O)NNc2cc(N3CCOCC3)nc(N3CCOCC3)n2)cc1 48.8%
CCC1(C)COC2(OC1)C(=O)Nc1ccccc12 (stereo unspecified) 8.2%
O=C(NC(c1ccccc1)c1cc(Cl)c2cccnc2c1O)c1cccnc1 (stereo unspecified) 23.4%
COc1cc(/C=N/NC(=O)CC2(C)OCCCO2)ccc1OCc1ccccc1 2.4%
Cn1c(Cn2c(=O)sc3ccccc32)nnc1SCc1cccc(F)c1 -7.7%
COC(=O)c1ccc2c(c1)NC(=O)CS2 -9.2%
Cc1cc([N+](=O)[O-])ccc1NCc1ccccc1[N+](=O)[O-] 21.5%
Nc1cc2c(cc1[N+](=O)[O-])OCCOCCOCCO2 19.7%
Fc1ccccc1NC(=S)Nc1cccc2cnccc12 9.4%
COc1cccc(=O)c2c(C)n(C)c(C)c12 -5%
CCn1c(C)nc2cc(C(=O)N/N=C/c3cccc(OC)c3O)ccc21 -8.6%
O=[N+]([O-])c1cc(Cl)c2cccnc2c1O 47.2%
CCN(CC)c1ccc(C=Nc2ccc(N(C)C)cc2)c(O)c1 28.1%
O=C(CCCCn1c(=O)c2ccccc2n(CC(=O)Nc2cccc(F)c2)c1=O)NCc1ccco1 9.4%
CCN1C(=O)c2cccc3c(NC(=O)C(C)(C)C)ccc1c23 11.8%
CC1(C)C(=O)Nc2ccccc2N1C(=O)COc1cccnc1[N+](=O)[O-] -1.5%
O=C(O)CCNS(=O)(=O)c1ccccc1Br -4%
COc1ccc(CNC(=O)C(c2ccncc2)N(C(=O)Cc2cccs2)c2ccccc2)cc1 (stereo unspecified) 1.9%
COc1ccc(S(=O)(=O)c2ccc(OC)cc2)cc1 6.7%
Nc1cccnc1-n1nc(C(F)(F)F)cc1C(F)(F)F -0.6%
Fc1ccc(CN2CCCCCCC2)cc1 -6.8%
Cc1ccc(C)n1-c1ccccc1N1CCCCC1 -1.9%
O=C(O)c1cc(-c2ccccc2)n(-c2ccc(Cl)cc2)n1 -7.9%
CCN1CCCc2cc(CN(CCN3CCOCC3)C(=S)Nc3ccc(OC)c(OC)c3)ccc21 22.3%
Cc1c(/C=N\NC(=O)c2csc3ccccc23)cnn1C 2.4%

inhibition, active:
O=C(O)[C@@H]1[C@@H]2C[C@@H]2CN1c1ncccc1[N+](=O)[O-] 65.1%
CCCCn1c(NS(=O)(=O)c2ccc(C)cc2)c(S(=O)(=O)c2ccccc2)c2nc3ccccc3nc21 54.9%
Oc1cc2c(cc1C(c1ccc(Cl)c(Cl)c1)N1CCCC1)OCO2 (stereo unspecified) 59.9%
CCOC(=O)c1sc(NC(=O)c2ccccc2F)c(C(N)=O)c1C 56.6%
Oc1ccc(/C=N/Nc2cc(N3CCCC3)nc(N3CCCC3)n2)cc1 58.7%
COc1ccc2c(c1)CC/C(=C\C=C\c1ccccc1)C2=O 52.8%
COc1cc(CN2CCN(Cc3ccc([N+](=O)[O-])cc3)CC2)c([N+](=O)[O-])cc1OC 56.3%
CC(=O)N1CCN(C2=Nc3cccc4cccc2c34)CC1 52.4%
Nc1nn2c(-c3ccccc3)cc(=O)[nH]c2c1N=Nc1ccc(O)cc1 55.4%
Cc1ccc(Nc2c([N+](=O)[O-])ccc3c2=NC2(CCCCC2)N=3)cc1 50.8%
COC(=O)c1cccc(NC(=S)N2CCOCC2)c1 52.1%
Oc1cccc(C(Nc2nccs2)c2ccc3cccnc3c2O)c1 (stereo unspecified) 57.6%
C/C(=C\C=C(C#N)C#N)c1cc(C#N)c(N)o1 70.9%
C/C(=C\C(=S)Nc1ccccc1)Nc1ccc2ccccc2c1 60%
Cc1ccc(NC(=S)Nc2ccc3cn[nH]c3c2)cc1 57.8%
CC(C)c1ccc(-n2nc3ccc(N)cc3n2)cc1 55.8%
NC1=Nc2cccc3cccc1c23 60%
CN(Cc1cc([N+](=O)[O-])c2cccnc2c1O)C1CCCCC1 51.8%
CCN(CC)c1ccc(N=Cc2ccccc2[N+](=O)[O-])cc1 64.4%
CCNC(=S)Nc1cc(OCC)c(N2CCOCC2)cc1OCC 58%
